Screens as filed in PubChem BioAssay.
Giardia kill: Small Molecules that selectively kill Giardia lamblia: qHTS; Giardia lamblia trophozoite viability; activity change, % at 7.66 µM, hits read low; 340,000 tested, 0.15% active; AID 540267, 2011; in the data active = activity change below about -80%; inconclusive = between about -30% and that limit;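 note: parasites exposed to compound for two days anaerobically before the ATP read; % is set by controls: 0 for no effect and ±100 for the full control effect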
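Luminescence from cellular ATP indicates surviving trophozoites (100 cells/well) following 48 hrs anaerobic compound treatment at 37 deg C; signal develops 15-30 min at room temperature.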
MCF10A rerep: A quantitative high throughput screen for small molecules that induce DNA re-replication in MCF 10a normal breast cells | MCF 10A DNA re-replication, Hoechst nuclear intensity, 48 h | Potency, µM (titrated, usually from 46.1 µM), inactives show at the highest dose activity, positive = re-replication, most hits filed as activators | 350,000 tested, 2.9% active | AID 624296, 2012; note: potency is the fitted concentration of half-maximal effect; % of control where 0% means no effect; nearly all actives have a fitted effect of over 50% in size
Vif-APOBEC3F blk: qHTS for Inhibitors of Vif-A3F Interactions: qHTS; Potency, µM (top dose mostly 46.1 µM), inactives show at the top dose activity, negative = active; HeLa A3F-eYFP + Vif (tagged APOBEC3F with the HIV-1 protein that degrades it), YFP fluorescence increase; AID 602313, 2012; 390,000 tested, 0.2% active; note: potency is the fitted concentration of half-maximal effect; % of control where 0% means no effect; nearly all actives have a fitted effect of over 65% in size
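HeLa cells stably expressing Vif plus C-terminally eYFP-tagged A3F were seeded, incubated overnight at 37 deg C, dosed with compound, incubated overnight again at 37 deg C. Yellow fluorescence (Ex 488/Em 500-530) reported blocked Vif-mediated A3F-eYFP degradation.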
SW480 rereplic: A quantitative high throughput screen for small molecules that induce DNA re-replication in SW480 colon adenocarcinoma cells. SW480 DNA re-replication, Hoechst DNA content imaging, 48 h. Potency, µM (series often up to 46.1 µM), inactives show top-dose re-replication activation, hits mostly activators. 340,000 tested, 1.8% active; note: potency is the fitted concentration of half-maximal effect; % of control where 0% means no effect; nearly all actives have a fitted effect of over 55% in size
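First, 250 cells per well were seeded. Next, compound or vehicle (23 nL) was pinned in, plates sat 48 hr at 37 C. Finally Hoechst was added for 40 min before fluorescence scanning.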
IL-1B inflam inh: qHTS for Inhibitors of Inflammasome Signaling: IL-1-beta AlphaLISA Primary Screen | THP-1 LPS/ATP IL-1B secretion, AlphaLISA, 16 h; hits give low values | 360,000 tested, 4.7% active | activity change, % at 57.5 µM; in the data active = activity change below about -50%; inconclusive = mostly about -30% to -49%; note: % is set by controls: 0 for no effect and ±100 for the full control effect
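THP-1 cells pretreated 1 hr with compounds (up to 57.5 uM final), then stimulated with LPS (250 ng/mL final) plus ATP (1.25 mM final); secreted IL-1B measured by AlphaLISA after 16 hr, decreased signal indicating inhibition.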
Vif-A3G inh: qHTS for Inhibitors of Vif-A3G Interactions: qHTS. DNA dC->dU-editing enzyme APOBEC-3G (Homo sapiens), Q9HC16. Potency, µM (titrated, usually from 46.1 µM), for the others: top-dose activity, negative = active, actives largely listed as inhibitors. 410,000 tested, 0.076% active. AID 602310, 2012. HeLa A3G-eYFP + Vif (tagged APOBEC3G with the HIV-1 protein that degrades it), YFP fluorescence, overnight; note: potency is the fitted concentration of half-maximal effect; % is set by controls: 0 for no effect and ±100 for the full control effect; nearly all actives have a fitted effect of over 60% in size
Target sequence (Q9HC16 whole entry, looked up): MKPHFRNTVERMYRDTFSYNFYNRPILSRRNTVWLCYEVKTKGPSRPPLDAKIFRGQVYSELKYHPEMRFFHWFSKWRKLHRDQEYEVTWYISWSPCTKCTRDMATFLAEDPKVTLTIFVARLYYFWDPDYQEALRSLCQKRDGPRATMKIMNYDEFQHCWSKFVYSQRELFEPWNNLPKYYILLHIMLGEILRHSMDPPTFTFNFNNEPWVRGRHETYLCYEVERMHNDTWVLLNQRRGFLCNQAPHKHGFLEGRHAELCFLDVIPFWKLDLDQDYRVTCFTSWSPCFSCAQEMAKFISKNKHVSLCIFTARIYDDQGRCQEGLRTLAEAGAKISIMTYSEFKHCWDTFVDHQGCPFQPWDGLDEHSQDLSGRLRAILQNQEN
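HeLa cells stably expressing Vif and C-terminally eYFP-tagged A3G, seeded overnight at 37 deg C, then exposed to compound by pintool overnight at 37 deg C. Rise in yellow fluorescence (Ex 488/Em 500-530, Acumen) marks blocked Vif-driven A3G degradation.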
An asterisk follows results filed as active; i = inactive; ? = inconclusive; . = no result given; [ ] = dose if it differs, or a comment. Shown are actives, neighbours in structure and some others; about 6.9% of the full set was active somewhere. Unless noted, calls come from the whole dose curve; as a rule, active = well fitted curve in the direction sought with a large enough effect; inconclusive = small, poorly fitted or top-dose-only effect, or another doubt; inactive = no such curve, though single readings can be large; an effect the other way counts as inactive or inconclusive.

SMILES | Giardia kill | MCF10A rerep | Vif-APOBEC3F blk | SW480 rereplic | IL-1B inflam inh | Vif-A3G inh
O=C(COc1ccc(Br)cc1Cl)NC1CCCCC1 | 2 | 1% | ? | -1% | -7 | -2%
Cc1c(C2(O)CCCCC2)[nH]c2cc(C(F)(F)F)ccc12 | 10 | 8% | 4% | -6% | -65* | -19%
COc1ccc(/C=C/c2nc3ccccc3n2Cc2ccc(OC)c(OC)c2)cc1 | -27 | ? | 2% | ? | -54* | 0%
O=[N+]([O-])c1ccc(Cl)cc1Sc1nc2ccccc2o1 | -4 | 1% | -6% | -5% | -58* | -24%
CCCN1CCC(=O)N(C(CSc2ccc(OC)cc2)c2ccccc2)CC1 (configuration not stated) | 18 | . | . | . | . | -1%
CCCN(C(=O)CSc1n[nH]c(-c2ccc(OC)cc2)n1)c1c(N)n(Cc2ccccc2)c(=O)[nH]c1=O | 2 | 1% | 25µM* | -3% | 32 | -23%
O=C(Nc1ccc(S(=O)(=O)N2CCOCC2)cc1)c1cccs1 | -7 | 11% | 0% | 11% | -30 | -3%
O=C(Nc1nc(-c2ccc(F)cc2)cs1)C1CCCO1 (configuration not stated) | 8 | 3% | -19% | -11% | -56* | 4%
Cc1ccc(C(=O)Nc2ccc(Cc3ccncc3)cc2)cc1[N+](=O)[O-] | 2 | 15% | -1% | -3% | ? | 3%
CCc1nc2c(OCc3ccc(C(F)(F)F)cc3)cccn2c1N(C)C(=O)c1ccc(OC)cc1 | . | . | . | . | -81* | -5%
C#CCOCCOCCOCCNc1nc(N2CCOCC2)nc(N2CCN(C(=O)CCCCCCCCCCNC(=O)[C@@H](CCC(=O)O)n3cc(CCCCCN)nn3)CC2)n1 | 18 | -14% | -1% | -9% | 13 | 0%
CC(C)(C)c1nc(SCC(=O)Nc2nc3c(s2)CCCC3)c2ccccc2n1 | 6 | 2% | -6% | -6% | -4 | -1%
Fc1cccc(Cl)c1CSc1ccc(-c2cccnc2)nn1 | 4 | 23µM* | -1% | 12% | 0 | -4%
O=C(Nc1cc(-c2ccc(F)c(F)c2)no1)c1ccccc1F | . | . | -11% | . | . | 0%
O=CNc1ccc2c(c1)Cc1cc([N+](=O)[O-])ccc1-2 | ? | ? | 2% | 3.3µM* | -55* | -19%
Cc1ccc(NCC(=O)Nc2cccc(F)c2)cc1S(=O)(=O)N1CCCCCC1 | 8 | -10% | -24% | -1% | -75* | -5%
CC(C)N(Cc1ccccc1)C(=O)c1nc(-c2ccc(Cl)cc2)n2c1CCCCC2 | . | . | 0% | . | . | 3%
CCCCNc1c(-c2ccc(SC3CCCCC3)cc2)nc2cnccn12 | 16 | ? | ? | ? | -13 | 3.2µM*
C[C@]12c3[nH]c4cc(-c5ccco5)ccc4c3CCN1C(=O)[C@@H](CC(=O)NCCN1CCOCC1)C[C@@H]2C(=O)N1CCOCC1 | -27 | 4% | 11% | ? | -12 | -2%
OC1c2cc(Br)ccc2N=C2CCCN21 (configuration not stated) | -1 | ? | 2% | 193% | -97* | -25%
O=c1c2ccccc2ncn1Cc1cccc2ccccc12 | -2 | 10% | 1% | -8% | -54* | -8%
COc1ccc(-n2ccnc(NCc3cccs3)c2=O)cc1 | . | . | -1% | . | . | 0%
O=C(CN(c1ccc(Br)cc1)S(=O)(=O)c1ccc(Cl)c([N+](=O)[O-])c1)NCC1CCCO1 (configuration not stated) | -14 | 16µM* | -16% | ? | -98* | -24%
O=C(/C=C/c1ccc(F)cc1)Nc1cccc(S(=O)(=O)N2CCOCC2)c1 | 12 | ? | 1% | -5% | -58* | 0%
Cc1cccc(C)c1NC(=O)CCSCCc1ccccn1 | . | . | 0% | . | . | -4%
SMILES | Giardia kill | MCF10A rerep | Vif-APOBEC3F blk | SW480 rereplic | IL-1B inflam inh | Vif-A3G inh
O=C(NCc1ccco1)c1cccc2c1C(=O)c1ccc(/C=C/c3ccccc3)cc1S2(=O)=O | 2 | 9.2µM* | ? | ? | 1 | ?
Cc1[nH]c(=O)[nH]c(=O)c1C1N2CC3(C(C)C)CN1CC(C(C)C)(C2)C3=O (configuration not stated) | . | . | 6% | . | . | -3%
CCN(c1ccccc1)S(=O)(=O)c1cc(C(=O)NCC(c2ccco2)N2CCCCC2)ccc1C (configuration not stated) | 29 | ? | 1% | ? | -79* | -1%
COc1ccc(OCCn2c(=N)n(CCO)c3ccccc32)cc1 | 9 | 2% | -12% | -7% | -16 | 0%
CC(C)(C)c1ccc(S(=O)(=O)/N=C2\C=C(NS(=O)(=O)c3ccccc3)C(=O)c3ccccc32)cc1 | 1 | -17% | 3% | ? | 19 | 0%
O=C(Cc1c(Sc2ccccc2)c2ccccc2n1Cc1ccccc1)NCCO | 36 | 21µM* | -8% | 11% | ? | 0%
C=CC[n+]1c(/C=C2\C=Cc3cc(C)ccc3N2CC)ccc2ccccc21 | -10 | 0% | ? | -161% | -88* | -24%
N#CC1=C(N)Oc2cc(N)ccc2C1c1cccc(Br)c1 (configuration not stated) | -2 | 1.6µM* | -8% | ? | 32 | ?
Cc1ccc(S(=O)(=O)N2CCN(c3nc(-c4cccs4)nc4ccccc34)CC2)c(C)c1 | 4 | . | . | . | . | .
CN(C)c1ccc(/C=C2\C=Cc3ccccc32)c(Cl)c1 | . | . | . | . | . | -18%
Cc1cc(C(=O)N2CCCC(C(=O)c3ccc(Cl)cc3C)C2)no1 (configuration not stated) | -3 | ? | -9% | 23µM* | i | -2%
Cn1c(=S)oc2ccccc21 | 6 | ? | -5% | -1% | 3 | 1%
Cc1cccc(NC(=O)c2cnn3ccccc23)c1C | -2 | ? | 0% | ? | -53* | 7%
Cc1ccc2c(c1)[C@H]1[C@H](CO2)[C@H](c2ccccc2)[C@]2(C)C(=O)Nc3ccc(Br)cc3C(=O)N12 | 6 | 11% | 2% | ? | ? | -13%
CC(C)(C)C1CCc2c(sc(NC(=O)c3ccc(Cl)cc3)c2C(=O)NCc2ccco2)C1 (configuration not stated) | . | . | -14% | . | . | 5%
COc1ccc(/C=C2\SC(=S)N(CC3CCCO3)C2=O)cc1 (configuration not stated) | 1 | -14% | 8% | -3%[9.22 µM] | -12 | 0%
Cc1[nH]n(-c2ccccc2)c(=S)c1C=NCCCN=Cc1c(C)[nH]n(-c2ccccc2)c1=S | 15 | 18% | -17% | 22% | -97* | -4%
COc1ccccc1Nc1nc(N)nc(CCl)n1 | -16 | ? | 0% | 12µM* | -100* | -20%
